± gives the uncertainty stated by the source.
System: FLX1
Experiment: cell viability z-score within plate (CellTiter-Glo), mean of 3 biological replicates; higher = higher viability relative to plate (less growth inhibition)
Details: 2 µM; time (hr): 120
Experimental: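 FLX1 fibrolamellar carcinoma cells (DNAJB1-PRKACA fusion), 600 cells/well in 384-well plates, treated with a Selleck kinase inhibitor library (L1200) at 2 uM for 5 days (120 hr); viability by CellTiter-Glo. A z-score was computed within each plate and averaged over three biological replicates.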

Compound	cell viability z-score within plate
Cn1cc(C2=C(c3cn(C4CCN(Cc5ccccn5)CC4)c4ccccc34)C(=O)NC2=O)c2ccccc21	-2.47 ± 0.57
O=c1[nH]c2ccc(Cl)cc2c(N[C@@H]2CN3CCC2CC3)c1-c1nc2ccccc2[nH]1	0.562 ± 0.43
Cc1ccccc1-n1c(Cn2ncc3c(N)ncnc32)nc2cccc(C)c2c1=O	0.16 ± 0.68
CCN1CCN(C(=O)Cc2ccc(Nc3ncc(F)c(Nc4ccc(C(=O)Nc5ccccc5Cl)cc4)n3)cc2)CC1 [Aurora A Inhibitor I]	-0.367 ± 0.29
CC(C)(C)c1cc(C=C(C#N)C#N)cc(C(C)(C)C)c1O [Tyrphostin 9]	0.448 ± 0.24
CC(C)(C)c1cc(C=C(C#N)C#N)cc(Br)c1O	-0.784 ± 0.7
